# Calls of active or inactive are those of the source. The calls were made as follows: active = hit-call score of the fitted dose curve at least 0.9, where 1 is the maximum; inactive = score below 0.9.
# Target: Bile acid receptor (Homo sapiens) (UniProt Q96RI1)
# Assay: ATG_IR1_CIS: Attagene CIS-FACTORIAL HepG2 Assay for human Nuclear Receptor Subfamily 1 Group H Member 4 (NR1H4), IR1 submotif (AID 2282946)
# Conditions: IR1 reporter transcription, actives raise or lower the signal
# Procedure: ATG_CIS is a cell-based, multiplexed-readout assay that uses HepG2, a human liver cell line, with measurements taken at 24 hours after chemical dosing in a 24-well plate.ATG_IR1_CIS is one of 52 assay component(s) measured or calculated from the ATG_CIS assay. It is designed to make measurements of mRNA induction, a form of inducible reporter, as detected with fluorescence intensity signals by Reverse transcription polymerase chain reaction (RT-PCR) and Capillary electrophoresis technology.Data from the assay component ATG_IR1_CIS was analyzed into 1 assay endpoint. This assay endpoint, ATG_IR1_CIS, was analyzed with bidirectional fitting relative to DMSO as the negative control and baseline of activity. Using a type of inducible reporter, measures of mRNA for gain or loss-of-signal activity can be used to understand the reporter gene at the transcription factor-level as they relate to the gene NR1H4. Furthermore, this assay endpoint can be referred to as a primary readout, because this assay has produced multiple assay endpoints where this one serves a reporter gene function. To generalize the intended target to other relatable targets, this assay endpoint is annotated to the nuclear receptor intended target family, where the subfamily is non-steroidal.
# Human liver HepG2 cells are transiently transfected with multiple reporter transcription units (MRTUs) in 6-well plates using FuGene 6 reagent (Roche; 3 ml FuGene/1 mg DNA). The MRTU constructs are regulated by a cis-regulating element (promoter). […] A major difference between the CIS and TRANS system is that in CIS activities of endogenous TFs are measured, whereas the TRANS assay evaluates changes in activities of exogenous, chimeric NR-Gal4 proteins. […] At the end of 24 hour incubation, total RNA was isolated using TriZol reagent (Invitrogen). The isolated RNA is then reverse-transcribed using oligo(dT) primer and Mo-MLV reverse transcriptase (Invitrogen) with DNAse I (Ambion) treatment for 30 min. The one-tenth of the produced cDNA was amplified by PCR using Taq DNA polymerase (Invitrogen) and two reporter sequence-specific primers. The PCR products were fluorescently labeled by primer extension with 6-arboxyfluorescein (6-FAM) 5'-labeled reporter sequence-specific primer (2 min at 95 C, 20 s at 68 C and 10 min at 72 C) and these products were digested with 5U of HpaI (New England Biolabs) for 2h at 37 C. The fragments were purified using Qiaquick PCR columns (Qiagen), analyzed on an ABI 3130xL genetic analyzer (Applied Biosystems) with peak positions identified by using a set of X-rhodamine (ROX)-labeled MapMarker1000 molecular weight standards (BioVentures). The raw capillary electrophoresis data was processed using Attagraph software (Attagene).
# Sequence of Bile acid receptor (Homo sapiens) (Q96RI1 whole entry, looked up): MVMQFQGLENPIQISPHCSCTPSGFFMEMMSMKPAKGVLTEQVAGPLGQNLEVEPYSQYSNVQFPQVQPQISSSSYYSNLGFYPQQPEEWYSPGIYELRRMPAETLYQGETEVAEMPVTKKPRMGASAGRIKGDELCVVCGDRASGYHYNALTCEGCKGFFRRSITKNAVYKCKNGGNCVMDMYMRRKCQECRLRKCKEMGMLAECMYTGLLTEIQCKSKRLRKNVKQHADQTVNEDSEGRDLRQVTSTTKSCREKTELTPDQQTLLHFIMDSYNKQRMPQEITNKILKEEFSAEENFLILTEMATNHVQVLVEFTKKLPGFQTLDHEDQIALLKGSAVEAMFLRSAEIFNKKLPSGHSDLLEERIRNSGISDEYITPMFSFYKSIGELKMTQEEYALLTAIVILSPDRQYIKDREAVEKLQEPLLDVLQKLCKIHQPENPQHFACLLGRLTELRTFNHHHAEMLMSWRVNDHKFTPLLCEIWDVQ
SMILES,outcome,AC50
COC(=O)CCSCCC(=O)OC,inactive,–
O=C(Oc1ccccc1)c1ccccc1,inactive,–
CCOc1ccc2c(c1)C(C)CC(C)(C)N2 (stereo not given),inactive,–
Cc1cc2nc3c(=O)[nH]c(=O)nc-3n(C[C@H](O)[C@H](O)[C@H](O)CO)c2cc1C,inactive,–
CC/C=C\CCO,inactive,–
c1ccc(CNc2ncnc3nc[nH]c23)cc1,inactive,–
COC(=O)[C@]1(C)CCC[C@@]2(C)[C@H]1CC=C1C=C(C(C)C)CC[C@@H]12,–,6.77 µM (active)
CC1=CCCC(C)(C)C12CCC(C)O2 (stereo not given),inactive,–
O=C(OCc1ccccc1)c1ccccc1,inactive,–
O=C(CC(C(=O)OC1CCCCC1)S(=O)(=O)O)OC1CCCCC1 (stereo not given),inactive,–
CC(C)(C)NC(=O)[C@@H]1CN(Cc2cccnc2)CCN1C[C@@H](O)C[C@@H](Cc1ccccc1)C(=O)N[C@H]1c2ccccc2C[C@H]1O,inactive,–
O=[N+]([O-])c1ccc2nc[nH]c2c1,inactive,–
Oc1cccc2ccccc12,inactive,–
NC(=O)c1ccc([N+](=O)[O-])cc1Cl,inactive,–
CCC(=O)OCc1ccc(OC)cc1,inactive,–
CCCCOC(=O)COc1ccc(Cl)cc1Cl,–,24.4 µM (active)
CCCCCCCCCCCCCCCCCC[N+](C)(C)C,–,45.2 µM (active)
CCCCCC1CCCC(=O)O1 (stereo not given),inactive,–
O=C1NC(=O)C2CC=CCC12 (stereo not given),inactive,–
CCCCCC[C@@H](O)C/C=C\CCCCCCCC(=O)O,–,149 µM (active)

SMILES,outcome,AC50
[O-][n+]1ccc(Cl)cc1,inactive,–
O=C1NC(=O)[C@@H]2CC=CC[C@H]12,inactive,–
C/C=C(\C)C(=O)OCC/C=C\CC,inactive,–
Oc1ccc(Cl)cc1C1CCCC1,–,57.8 µM (active)
CCO[Si](OCC)(OCC)c1ccccc1,inactive,–
CN1CCCC1,inactive,–
Oc1ccc(Oc2ccccc2)cc1,inactive,–
Cc1ccnc(N)c1,inactive,–
CC(=O)OC(C)(C)Cc1ccccc1,inactive,–
C=CC(C)(CCC=C(C)C)OC(=O)c1ccccc1 (stereo not given),inactive,–
CC/C=C/CCO,inactive,–
CCCCNC(N)=O,inactive,–
CC(C)CC(=O)CC(C)CC(C)C (stereo not given),inactive,–
C=C(C)C(=O)OCC1CCCO1 (stereo not given),inactive,–
Cc1ccccc1S(N)(=O)=O,inactive,–
CCCCCCCCCC/C=C/C1CC(=O)OC1=O (stereo not given),inactive,–
CCCC(=O)OC/C=C(\C)CCC=C(C)C,inactive,–
CCCc1c(OCCCCc2nn[nH]n2)ccc(C(C)=O)c1O,inactive,–
Clc1ccccn1,inactive,–
Cc1cc(-n2nc3ccc(Cl)cc3n2)c(O)c(C(C)(C)C)c1,inactive,–
